# Measured values published in PubChem BioAssay AID696 (Sanford-Burnham Center for Chemical Genomics, 2007).
# Among all 96,000 compounds or so, about 1,200 (1.2%) were called active. The entries come from a sample that favours actives as a whole. Unmarked numbers belong to inactive results. No stated cut-off is given here; in the data, active means activation fold above about 2; inactive means the rest.
# Target: Alkaline phosphatase, placental type (Homo sapiens) (UniProt P05187)
# Assay: activation of human placental alkaline phosphatase – biochemical, luminescence, HTS (AID 696)
# Conditions: purified PLAP enzyme, luminescent substrate read-out; at 20 µM; active compounds read high
# Sequence of Alkaline phosphatase, placental type (Homo sapiens) (P05187 whole entry, looked up): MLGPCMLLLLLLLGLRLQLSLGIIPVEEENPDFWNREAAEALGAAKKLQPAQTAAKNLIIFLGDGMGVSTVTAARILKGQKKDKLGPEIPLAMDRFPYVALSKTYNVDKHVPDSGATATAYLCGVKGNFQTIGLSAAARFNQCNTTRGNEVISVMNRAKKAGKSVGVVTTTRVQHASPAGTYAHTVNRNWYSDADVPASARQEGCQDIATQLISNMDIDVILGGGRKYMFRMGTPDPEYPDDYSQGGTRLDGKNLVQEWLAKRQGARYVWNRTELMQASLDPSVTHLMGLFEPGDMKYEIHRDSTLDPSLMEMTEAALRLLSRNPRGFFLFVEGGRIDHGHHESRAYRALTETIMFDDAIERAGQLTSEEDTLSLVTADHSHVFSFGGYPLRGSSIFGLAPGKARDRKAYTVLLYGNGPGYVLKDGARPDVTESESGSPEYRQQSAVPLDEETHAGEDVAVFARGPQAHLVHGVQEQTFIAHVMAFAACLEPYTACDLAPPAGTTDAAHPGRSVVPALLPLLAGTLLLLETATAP
row,Structure (SMILES),activation fold
1,O=C(Nc1ncccn1)c1cccs1,0.9
2,COc1ccc(C(=O)NC(=S)Nc2ccccc2N2CCN(S(C)(=O)=O)CC2)cc1OC,1
3,C=CCn1c(SCc2c(C)noc2C)nc2sc3c(c2c1=O)CCC(C)C3 (stereo not drawn),1.4
4,CCCC(=O)Nc1cc(OCC)c(NC(=O)NC2CCCCC2)cc1OCC,0.9
5,CCc1ccc(N(CC)c2ncnc3nc[nH]c23)cc1,2 (active)
6,O=C(CN1C(=O)COc2ccccc21)Nc1ccc(F)cc1,2.5 (active)
7,CC(=O)c1sc(NC(=O)c2ccc(C)cc2)nc1C,1.2
8,O=C(O)c1cnn2c(C(F)(F)F)cc(-c3ccccc3)nc12,0.9
9,O=C(COC(=O)c1ccc(Oc2ccccc2)cc1)Nc1nnc(-c2ccccc2)o1,2 (active)
10,COc1ccc(Cl)cc1NC(=O)CN(C)C(=O)CNC(=O)C12CC3CC(CC(C3)C1)C2,2 (active)
11,COc1ccccc1NS(=O)(=O)N(C)C,0.8
12,Cn1c(=O)[nH]c(=O)c2c1nc(N(CCO)Cc1ccccc1)n2Cc1ccccc1Cl,0.8
13,N#C/C(=C(\O)CCl)c1nnc2n1CCCCC2,0.8
14,CCC(O)CNc1nc(-n2nc(C)cc2C)nc2sc3c(c12)CC(C)(C)OC3 (stereo not drawn),1
15,COc1ccc(C2SCCN2S(=O)(=O)c2ccccc2)cc1OC (stereo not drawn),1.3
16,CCOc1cccc(C(=O)Nc2cnn(Cc3ccccc3)c2)c1,0.7
17,CCOC(=O)Cc1csc(NC(NC(=O)OCC)(C(F)(F)F)C(F)(F)F)n1,0.9
18,O=C(Nc1nnc(CCOCCOCCc2nnc(NC(=O)c3ccco3)s2)s1)c1ccco1,2 (active)
19,COc1cccc2c1OCC1COc3c(c(=O)n(C)c(=O)n3C)C21 (stereo not drawn),1
20,CCOc1ccc2nc(NCCNS(=O)(=O)c3ccccc3)c(C#N)cc2c1,1
21,O=C(O)CSCNC(=O)CC12CC3CC(CC(C3)C1)C2,1.2
22,Cc1ccc(/C=N\n2c(-c3ccccc3)n[nH]c2=S)s1,1.3
23,CCC1Oc2ccc(Cl)cc2N(CC(=O)O)C1=O (stereo not drawn),1
24,COc1ccc(S(=O)(=O)Nc2ccc3oc(C)c(C(C)=O)c3c2)cc1,1.3
25,O=C1C(Cl)=C(N2CCOCC2)C(=O)N1c1ccccc1,1
26,CCc1c(C)nc2cc(C)[nH]n2c1=O,0.9

row,Structure (SMILES),activation fold
1,COCCCn1c(SCc2cccc(OC)c2)nc2cc(OC)c(OC)cc2c1=N,1.5
2,CC1=NN(C(=O)c2ccccc2Br)C(O)(c2cccnc2)C1 (stereo not drawn),1.4
3,CC(C)(C)c1ccc(C(=O)CSc2ncn[nH]2)cc1,1.5
4,CO/N=C(/CS(=O)(=O)c1ccc(Br)cc1)c1ccc(OC)cc1,1.6
5,CC(OC(=O)CN1C(=O)C2CCCCC2C1=O)C(=O)Nc1ncc(Cl)cc1Cl (stereo not drawn),0.9
6,O=C(OCN1C(=O)c2ccccc2C1=O)/C(=C\c1ccco1)NC(=O)c1ccccc1,1.1
7,CCOc1cccc(-n2nnnc2-c2ccc(OC)cc2)c1,1.4
8,C=C(C)COc1ccc(-c2n[nH]c(C)c2-c2ccccc2OC)c(O)c1,1
9,c1ccc2c(c1)OCC(CNc1ncnc3nc[nH]c13)O2 (stereo not drawn),1.6
10,NC(CSC12CC3CC(CC(C3)C1)C2)C(=O)O (stereo not drawn),2 (active)
11,COC(=O)c1ccc(C(=O)Nc2cc(Cl)ccc2Cl)cc1NC(=O)c1ccccc1C,1
12,CC(Oc1ccc2ccccc2c1)C(=O)NNC(=S)NC(=O)c1ccco1 (stereo not drawn),2.6 (active)
13,COc1ccc(C(C)=O)cc1CN1C(=O)NC2(CCCCC2C)C1=O (stereo not drawn),1
14,O=C(CSCc1ccccc1)N1CCc2ccccc21,0.7
15,Cc1ccc(S(=O)(=O)Nc2nc(C)cc(-n3nc(C)cc3C)n2)cc1,1.4
16,Cc1[nH]c(=O)c(C(=O)/C=C/c2ccccc2)c2c1CCCC2,1.2
17,COc1ccccc1NC(=O)c1ccc2nc(N3C(=O)CCC3=O)sc2c1,1.1
18,COc1ccc(NC(C)=O)cc1NC(=O)CN1CCN(C2c3ccccc3-c3ccccc32)CC1,2.8 (active)
19,O=C(OCC(=O)c1cccs1)C1=COCCO1,0.9
20,CC(C)CNC(=S)NNC(=O)c1ccccc1OC(F)F,1.6
21,Cc1ccc(NC(=O)C(C)c2cccc(C(=O)c3ccccc3)c2)cc1 (stereo not drawn),0.7
22,Cc1ccc(SC(=O)COc2ccc(C)c(C)c2)cc1,1
23,CCOc1nnc(C)c2c(C)n(-c3cccc(Cl)c3)nc12,2.1 (active)
24,CCN(CC)S(=O)(=O)c1ccc2nc(COC(=O)c3n[nH]c4ccccc34)[nH]c2c1,1.8
25,CC(=O)c1sc(NC(=O)c2cccc3ccccc23)nc1C,1
26,Cc1ccc(C(=O)Nc2c(C#N)c(C)c(C)n2Cc2ccccc2)cc1,0.9

row,Structure (SMILES),activation fold
1,COc1cccc(OCc2cc(/C=N/NC(=O)c3nc(Cl)c(Cl)c(N)c3Cl)ccc2OC)c1,1.5
2,COc1ccc(NC(=O)CN2CCN(S(=O)(=O)c3ccc(F)cc3)CC2)cc1Cl,1.1
3,Cc1ccc(NC(=S)NC(NC(=O)Cc2cccc3ccccc23)C(Cl)(Cl)Cl)cc1 (stereo not drawn),0.6
4,COC(=O)c1ccc(NC(=O)c2ccco2)cc1,0.8
5,O=C(NCCCCCCCCCNC(=O)C(F)(F)F)C(F)(F)F,0.9
6,CCOC(=O)c1[nH]cnc1C(=O)NC1CCCCC1,2.2 (active)
7,Cc1ccc(-c2cnc(NC(=O)CCC(=O)N(C)Cc3ccccc3)n2C)cc1,1.5
8,COc1ccc(C(C#N)N2N=C(C)CC2(C)C)cc1 (stereo not drawn),0.9
9,CCN(C(=O)CSc1ncn[nH]1)c1cccc2ccccc12,2.3 (active)
10,O=C(CSc1ncn[nH]1)Nc1ccnc2ccccc12,1.9
11,Cc1occc1C(=O)Nc1nnc(C2CCCCC2)s1,1
12,COc1ccccc1NC1=NC2(CCCC2)N=C(N)N1,0.8
13,Cc1noc(C)c1C(=O)N(CC(=O)NC1CCCC1)Cc1ccccc1F,1
14,CCOc1ccc(C(=O)NC(C(=O)NCc2ccccn2)C(C)C)cc1 (stereo not drawn),0.9
15,NC(=O)C1(N2CCCCC2)CCN(C(=S)Nc2ccc(Cl)cc2)CC1,0.9
16,CCCCNc1ccc(C(=O)Nc2cccc(C)n2)cc1[N+](=O)[O-],0.9
17,O=C(/C=C/NNC(=O)c1cccc(Br)c1)c1ccccc1,2 (active)
18,COc1ccc(OCC(=O)NNC(=O)c2ccc(-c3ccccc3)cc2)cc1,1.5
19,Cc1ccc2[nH]c(=O)c(CN(CCCN(C)C)C(=O)Nc3cccc(Cl)c3)cc2c1,1.5
20,COc1ccc(CCNC(=O)COC(=O)c2ccc[nH]c2=O)cc1,1
21,CCOc1ccccc1Oc1cn[nH]c1-c1ccc(OC)cc1O,2.8 (active)
22,Cc1sc(NC(=S)NC(=O)c2cccs2)nc1-c1ccc(CC(C)C)cc1,1.5
23,Oc1c(C(c2cccs2)N2CCN(c3ccc(F)cc3)CC2)sc2ncnn12 (stereo not drawn),2 (active)
24,Cc1ccc(C)c(N2CCN(S(=O)(=O)c3ccc4c(c3)oc(=O)n4C)CC2)c1,1.4
25,Cc1ccc(NC(=O)N2CCC(O)(c3cccnc3)CC2)cc1,0.9
26,CCOC(=O)c1c(NC(=O)c2cccs2)sc(C)c1C,1.1

row,Structure (SMILES),activation fold
1,COc1cc(OC)c(C(=O)NC2CCCCCC2)cc1OC,1.7
2,O=C(CCCN1C(=O)c2cccc3cccc(c23)C1=O)N1CCN(Cc2ccc3c(c2)OCO3)CC1,1.6
3,CCOc1cc(N2CCOCC2)c(OCC)cc1NC(=O)COc1cccc2cccnc12,1.4
4,COc1ccc(OC)c(NC(=O)CN2CCN(C(=O)c3ccco3)CC2)c1,1.2
5,Cc1c(C(=O)CN2CCOCC2)[nH]c2ccccc12,0.9
6,O=C(Nc1cc(C(F)(F)F)ccc1Cl)c1cc2nc3c(c(C(F)(F)F)n2n1)CCCC3,1.6
7,O=C(CNC(=O)c1ccccc1)NCC(=O)OCc1ccc(Cl)cc1,0.9
8,Cc1occc1C(=O)Nc1nnc(-c2ccncc2)s1,1
9,CN1/C(=c2/s/c(=C3/C(=O)N(c4ccccc4)NC3=Nc3ccccc3)n(C)c2=O)C(C)(C)c2ccccc21,0.7
10,O=C(CN1CCSCC1)N/N=C/c1ccc(F)cc1F,1
11,Cc1ccc(-n2nc3ccc(NC(=O)/C=C/c4ccco4)cc3n2)cc1C,0.9
12,O=C(CCCC(=O)N(CC(=O)NC1CCCC1)Cc1ccccc1Cl)Nc1ccccn1,2 (active)
13,CCn1c(C)nc2cc(C(=O)NNS(=O)(=O)c3ccc(C)cc3C)ccc21,1
14,Cc1cccc(N2C(=O)c3cccnc3C2=O)c1,1
15,O=C(Nc1nnc(C2CC2)s1)c1ccccn1,2.3 (active)
16,Cc1ccccc1C(OCC(O)CN1CCCCC1CCO)c1ccccc1 (stereo not drawn),2.1 (active)
17,CCCCNC(=S)NNC(=O)c1cc(C)on1,2 (active)
18,O=C(Nc1cccc2ccccc12)N1CCN(Cc2ccc3c(c2)OCO3)CC1,2.1 (active)
19,O=C(Nc1ccc(-n2ccnc2P(=O)(O)c2ccccc2)cc1)c1ccccc1Br,2.1 (active)
20,CCOC(=O)C1=NNC2(c3ccc(Cl)cc3)C(=O)N(c3cc(C)cc(C)c3)C(=O)C12 (stereo not drawn),1.1
21,CN1CCN(S(=O)(=O)c2ccc3[nH]cc(C(=O)O)c(=O)c3c2)CC1,1.1
22,CCNc1nc(N)nc(-c2cc(Cl)ccc2OC)n1,1
23,CCC(=O)Nc1ccc(C(=O)Nc2cc(C)on2)cc1,0.9
24,CCOC(=O)c1c(NC(=O)CCl)sc(C(=O)N(CC)CC)c1C,1.7
25,COc1ccccc1C(=O)Nc1nc2nc(-c3ccccc3)cc(=O)n2[nH]1,1.1
